# Measurements published in PubChem BioAssay (NCATS).
# Inconclusive results are not listed. A call without a number means that no potency is given here. The source made the active and inactive calls. The call rests on the fitted dose curve; in most records, active means well fitted curve in the direction sought with a large enough effect; inconclusive means small, poorly fitted or top-dose-only effect, or another doubt; inactive means no such curve, though single readings can be large; an effect the other way counts as inactive or inconclusive.
# Legend:
# [1] = Cell Viability - LYMP2-026 (AID 989);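 further: cells exposed to compound for 24 h at 37 °C; nearly all actives have a fitted effect of over 50% in size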; further: potency means the concentration at half of the fitted maximal effect
# Outline: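 Concentration-dependent loss of intracellular ATP in human lymphoblastoid cells after 24 hr at 37 C, quantified by luciferase luminescence. AC50 derived from standard Hill equation.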
# [2] = Cell Viability - LYMP1-002 - Assay at 24 hr (AID 993); further: potency means the concentration at half of the fitted maximal effect
# Outline: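 qHTS, LYMP1-002 lymphoblastoid, 24 h cpd, 37 C, CellTiter-Glo ATP luminescence; AC50 via Hill eq.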
# [3] = Cell Viability - LYMP1-002 - Assay at 40 hr (AID 994); further: nearly all actives have a fitted effect of over 60% in size; further: potency means the concentration at half of the fitted maximal effect
# Outline: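 Viability in the human lymphoblastoid line was measured as intracellular ATP via CellTiter-Glo after 40 hr compound exposure. Tetraoctylammonium bromide served as positive control.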
# [4] = biological target: DNA repair nuclease/redox regulator APEX1 (Homo sapiens) (UniProt P27695); assay: qHTS Validation Assay for Inhibitors of the Human Apurinic/apyrimidinic Endonuclease 1 (APE1) (AID 1705;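 further: TAMRA fluorescence gain over two minutes as APE1 cuts a quenched THF abasic duplex; series mostly up to about 57 µM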)
# Outline: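 Fluorogenic double-stranded THF abasic-site substrate (5'-TAMRA/3'-BHQ-2), 50 nM final. Enzyme preincubated with compound 15 min at room temperature, then substrate added. Kinetic fluorescence (ex 525/em 598 nm) read three times at 60 s intervals; activity taken as third-minus-first read difference.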
# [5] = Counterscreen for APE1 Inhibitors: Fluorescent Dye Displacement Validation Assay (AID 1707)
# Outline: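 ThO 250 nM + dsDNA 50 nM (THF abasic site, 5'-TAMRA), Tris-HCl pH7.5/50mM NaCl/2 mM MgCl2/0.01% Tween-20; compounds pin-transferred; ex 480/em 540 nm endpoint. Neutral = no compound; no-DNA ThO wells = negative control.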
# [6] = biological target: Alpha-galactosidase A (Homo sapiens) (UniProt P06280); assay: Counterscreen for Glucocerebrosidase Inhibitors: qHTS Assay for Human alpha-Galactosidase at pH 4.5 (AID 992)
# Outline: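 Read-out is 4-methylumbelliferone fluorescence (365 nm excitation, 440 nm emission) after a pH 10 NaOH/glycine stop. Reactions held 2 nM enzyme and 80 uM substrate at pH 4.5 for 20 min at room temperature.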
# [7] = biological target: alpha-glucosidase (Oryza sativa, rice) (UniProt Q653V4); assay: Counterscreen for Glucocerebrosidase Inhibitors: qHTS Assay for Rice alpha-Glucosidase at pH 5.0 (AID 997)
# Outline: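 Rice alpha-glucosidase (4 nM final) with 400 uM 4-methylumbelliferyl-alpha-D-glucopyranoside in citrate buffer pH 5.0, 20 min at room temperature, stopped at pH 10; fluorescence 365/440 nm, compounds 0.7 nM–77 uM, AC50 from Hill fits.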
# [8] = biological target: Alpha-galactosidase (Coffea arabica) (UniProt Q42656); assay: Counterscreen for Glucocerebrosidase Inhibitors: qHTS Assay for Coffee Bean alpha-Galactosidase at pH 5.9 (AID 998)
# Outline: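 Compounds were titrated from 0.7 nM to 77 uM against green coffee bean alpha-galactosidase (2 nM) using 80 uM fluorogenic 4-methylumbelliferyl substrate. After 20 min at room temperature, reactions were stopped at pH 10 and read by fluorescence.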
# Alpha-galactosidase (Coffea arabica), sequence (Q42656 whole entry, looked up): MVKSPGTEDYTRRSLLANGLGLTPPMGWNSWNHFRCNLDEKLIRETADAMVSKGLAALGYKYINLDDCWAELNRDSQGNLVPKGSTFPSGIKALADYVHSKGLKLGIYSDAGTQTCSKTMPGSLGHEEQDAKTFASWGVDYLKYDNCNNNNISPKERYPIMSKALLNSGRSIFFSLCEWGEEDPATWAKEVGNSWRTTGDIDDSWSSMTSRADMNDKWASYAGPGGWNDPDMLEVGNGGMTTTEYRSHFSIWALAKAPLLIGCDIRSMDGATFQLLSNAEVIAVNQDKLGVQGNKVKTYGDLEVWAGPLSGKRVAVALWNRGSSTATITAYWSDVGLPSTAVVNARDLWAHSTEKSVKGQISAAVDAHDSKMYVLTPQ
# DNA repair nuclease/redox regulator APEX1 (Homo sapiens), sequence (P27695 whole entry, looked up): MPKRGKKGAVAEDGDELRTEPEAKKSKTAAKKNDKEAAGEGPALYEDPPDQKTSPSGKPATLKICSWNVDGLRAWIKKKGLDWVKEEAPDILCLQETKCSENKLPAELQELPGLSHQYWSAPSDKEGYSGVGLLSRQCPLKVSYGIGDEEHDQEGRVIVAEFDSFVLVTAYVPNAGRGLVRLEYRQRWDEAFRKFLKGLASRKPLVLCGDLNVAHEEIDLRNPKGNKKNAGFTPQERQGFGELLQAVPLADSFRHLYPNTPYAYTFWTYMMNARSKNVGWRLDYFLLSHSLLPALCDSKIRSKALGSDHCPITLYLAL
# Alpha-galactosidase A (Homo sapiens), sequence (P06280 whole entry, looked up): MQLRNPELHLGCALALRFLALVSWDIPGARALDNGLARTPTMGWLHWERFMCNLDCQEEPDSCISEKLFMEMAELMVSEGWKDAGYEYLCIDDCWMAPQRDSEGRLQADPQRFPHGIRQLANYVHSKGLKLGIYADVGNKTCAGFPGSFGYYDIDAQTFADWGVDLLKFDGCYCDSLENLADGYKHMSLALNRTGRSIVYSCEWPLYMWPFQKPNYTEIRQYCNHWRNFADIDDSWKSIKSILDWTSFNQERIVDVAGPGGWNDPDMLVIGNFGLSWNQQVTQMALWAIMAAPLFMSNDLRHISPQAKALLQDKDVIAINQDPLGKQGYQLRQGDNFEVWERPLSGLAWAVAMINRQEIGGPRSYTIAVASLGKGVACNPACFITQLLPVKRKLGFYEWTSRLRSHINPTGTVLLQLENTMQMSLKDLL
structure (smiles),measurement,setting,value
CN(C)[C@@H]1C(=O)C(C(N)=O)=C(O)[C@@]2(O)C(=O)C3=C(O)c4c(O)cccc4[C@@](C)(O)[C@H]3[C@H](O)[C@@H]12,Potency,[1],inactive
same,Potency,[2],inactive
same,Potency,[3],inactive
NC1CC1c1ccccc1 (stereo unspecified),Potency,[4],inactive
same,Potency,[5],inactive
Cc1nc(-c2ccc(-c3ccc(C(=O)N4CCc5cc6c(cc54)C4(CCN(C)CC4)CO6)cc3)c(C)c2)no1,outcome,[6],inactive
same,outcome,[7],inactive
same,outcome,[8],inactive
same,Potency,[4],inactive
same,Potency,[5],inactive
c1ccc(CCCN2CCN(CCOC(c3ccccc3)c3ccccc3)CC2)cc1,outcome,[6],inactive
same,outcome,[7],inactive
same,outcome,[8],inactive
same,Potency,[4],inactive
same,Potency,[5],inactive
CC(=O)Oc1ccccc1C(=O)O,outcome,[8],inactive
CCOCCOC(C)=O,Potency,[1],inactive
same,Potency,[2],inactive
same,Potency,[3],inactive
CCOC(=O)C1=C[C@@]2(CC)CCCN3CCc4c(n1c1ccccc41)[C@H]32,outcome,[8],inactive
CC(C)c1ccc2c(c1)c(SC(C)(C)C)c(CC(C)(C)C(=O)O)n2Cc1ccc(Cl)cc1,outcome,[8],inactive
CCN(CC)CCNC(=O)c1ccc(NC(C)=O)cc1,outcome,[8],inactive
Nc1ccc([N+](=O)[O-])cc1,Potency,[1],inactive
same,Potency,[2],inactive
same,Potency,[3],inactive
Nc1ccc(Cl)cc1,Potency,[1],inactive
same,Potency,[2],inactive
same,Potency,[3],inactive
Cc1cccc(C#Cc2ccccc2)n1,outcome,[8],inactive
CCc1c(C)[nH]c2c1C(=O)C(CN1CCOCC1)CC2 (stereo unspecified),outcome,[8],inactive
CC(C)(Sc1ccc(CCN(CCCCC2CCCCC2)C(=O)NC2CCCCC2)cc1)C(=O)O,outcome,[8],inactive
OCCCBr,Potency,[1],inactive
same,Potency,[2],inactive
same,Potency,[3],inactive
C=CC(=O)NCNC(=O)C=C,Potency,[1],inactive
same,Potency,[2],inactive
same,Potency,[3],inactive
O=S(=O)(c1ccc(Cl)cc1)c1ccc(Cl)cc1,Potency,[1],inactive
same,Potency,[2],inactive
same,Potency,[3],inactive
CCOP(=O)(NC(C)C)Oc1ccc(SC)c(C)c1 (stereo unspecified),Potency,[1],inactive
same,Potency,[2],inactive
same,Potency,[3],inactive
COC(C)(C)CCCC(C)C/C=C/C(C)=C/C(=O)OC(C)C (stereo unspecified),Potency,[1],inactive
same,Potency,[2],inactive
same,Potency,[3],inactive
CN(C)NC(=O)CCC(=O)O,Potency,[1],inactive
same,Potency,[2],inactive
same,Potency,[3],inactive
CCN1CCc2nc(N)oc2CC1,outcome,[8],inactive
C1CCC(NC2CCCCC2)CC1,Potency,[1],inactive
same,Potency,[2],inactive
same,Potency,[3],inactive
NCCS,outcome,[8],inactive
CC#C[C@]1(O)CC[C@H]2[C@@H]3CCC4=CC(=O)CCC4=C3[C@H](c3ccc(N(C)C)cc3)C[C@@]21C,outcome,[8],inactive
CC(=O)[O][Hg][c]1ccccc1,Potency,[1],1.26 µM (active)
same,Potency,[2],3.98 µM (active)
same,Potency,[3],3.98 µM (active)
O=C(O)COc1ccccc1,Potency,[1],inactive
same,Potency,[2],inactive
same,Potency,[3],inactive
O=[N+]([O-])c1c(Cl)c(Cl)cc(Cl)c1Cl,Potency,[1],inactive
same,Potency,[2],inactive
same,Potency,[3],inactive
Nc1ccc(Cl)cc1N,Potency,[1],inactive
same,Potency,[2],inactive
same,Potency,[3],inactive
O=[N+]([O-])c1cc([N+](=O)[O-])c2ccccc2c1,Potency,[1],inactive
same,Potency,[2],inactive
same,Potency,[3],inactive
Nc1ccc(Sc2ccc(N)cc2)cc1,Potency,[1],inactive
same,Potency,[2],inactive
same,Potency,[3],inactive
C[C@]12C[C@H](O)[C@H]3[C@@H](CCC4=CC(=O)CC[C@@]43C)[C@@H]1CC[C@@H]2C(=O)CO,outcome,[8],inactive
O=[N+]([O-])c1c2ccccc2cc2ccccc12,Potency,[1],inactive
same,Potency,[2],inactive
same,Potency,[3],inactive
O=C(O)C(Cl)Cl,Potency,[1],inactive
same,Potency,[2],inactive
same,Potency,[3],inactive
CS(=O)(=O)Nc1ccc([N+](=O)[O-])cc1Oc1ccccc1,outcome,[8],inactive
CCCCC(CC)COC(=O)c1ccccc1C(=O)OCC(CC)CCCC (stereo unspecified),Potency,[1],inactive
same,Potency,[2],inactive
same,Potency,[3],inactive
CCn1cc(C(=O)O)c(=O)c2cc3c(cc21)OCO3,outcome,[8],inactive
CCCCCCCCc1ccc(O)cc1,Potency,[1],inactive
same,Potency,[2],inactive
same,Potency,[3],inactive
c1cc2ccc3cccc4ccc(c1)c2c34,Potency,[1],inactive
same,Potency,[2],inactive
same,Potency,[3],inactive
